High-throughput results: PubChem, several laboratories
In the library only some 3.1% were active in any assay of this set; here they are far more common.
Cl transport mod – modulators of human KCC2 chloride dependent transport. B-score of Tl+ flux slope (higher = more flux/activation; lower = inhibition) at 10 µM. Q9H2X9. actives 2.2% (n = 190,000). KCC2 cells, thallium flux FluoZin-2 fluorescence;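 active means thallium flux slope and its plate-corrected score both differing from the plate sample mean at a set confidence after two filtering rounds, in either direction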;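 further: slope of fluorescence scaled to starting intensity during 10 to 20 s after thallium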
EP2 antag – EP2 receptor (human) inhibition; C6 glioma cells expressing human EP2, cAMP TR-FRET; cells stimulated with saturating PGE2; inhibition, % at 25 µM; actives 0.52% (n = 260,000); P43116; AID 1422;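 active means percent inhibition above 40 after rounding to a whole number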;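 further: rat C6 glioma host cells with rolipram phosphodiesterase inhibitor present; the protocol text gives 20 µM as final concentration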
Target sequence (P43116 whole entry, looked up): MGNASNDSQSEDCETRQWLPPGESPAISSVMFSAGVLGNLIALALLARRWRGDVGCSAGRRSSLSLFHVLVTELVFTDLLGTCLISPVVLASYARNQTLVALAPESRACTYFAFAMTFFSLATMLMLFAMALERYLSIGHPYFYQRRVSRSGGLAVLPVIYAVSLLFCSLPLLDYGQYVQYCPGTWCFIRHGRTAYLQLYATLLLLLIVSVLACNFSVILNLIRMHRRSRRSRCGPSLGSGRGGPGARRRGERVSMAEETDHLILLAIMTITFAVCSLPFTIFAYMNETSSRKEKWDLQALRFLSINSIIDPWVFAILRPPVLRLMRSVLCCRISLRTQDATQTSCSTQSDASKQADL
EP2 mod – EP2 receptor (human) modulation; AID 940; actives 0.83% (n = 260,000); P43116; EP2-expressing cells, cAMP HTRF FRET, PGE2 co-stimulation; induction, % at 25 µM;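 active means compounds whose cAMP rise, as percent of the full-agonist control response, exceeds 60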;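 further: rat C6 glioma line stably carrying human EP2 under a CMV promoter; the protocol text gives 20 µM as final concentration; 100% = response of wells given 1 µM PGE2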
S1P3 antag – blocks the human S1P3 receptor; Q99500; CHO S1P3 NFAT-BLA reporter, FRET fluorescence, antagonist mode; inhibition, % at 4.98 µM; actives 0.27% (n = 170,000); AID 485;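 active means inhibition above the plate cutoff, the mean inhibition of test wells on that plate plus 3 SD, cut at about 28% in these data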;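 further: cells challenged with S1P at its EC80 of 0.8 µM; blue over green emission ratio from cleaved BLA substrate after 4 h stimulation; 0% = S1P-stimulated wells and 100% = unstimulated DMSO-only wells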
Target sequence (Q99500 whole entry, looked up): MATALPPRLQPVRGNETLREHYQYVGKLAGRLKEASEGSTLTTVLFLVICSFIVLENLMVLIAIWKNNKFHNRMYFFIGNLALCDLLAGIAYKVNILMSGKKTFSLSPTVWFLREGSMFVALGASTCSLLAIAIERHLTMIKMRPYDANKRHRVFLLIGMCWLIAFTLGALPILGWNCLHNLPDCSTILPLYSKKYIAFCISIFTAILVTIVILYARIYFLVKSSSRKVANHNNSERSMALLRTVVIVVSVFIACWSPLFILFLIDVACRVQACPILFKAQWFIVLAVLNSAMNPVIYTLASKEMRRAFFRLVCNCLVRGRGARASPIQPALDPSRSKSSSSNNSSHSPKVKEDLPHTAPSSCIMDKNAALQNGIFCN
KCC2 secondary – confirmation of human KCC2 transport modulators; actives 15% (n = 3,700); HEK293-KCC2, thallium flux, FluoZin2 fluorescence; hits give high values; normalised thallium flux (F/F0 slope) at 10 µM; shares compounds with Cl transport mod;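 active means thallium flux slope above the same plate's solvent-only control mean plus 3 SD; inconclusive means the two replicate wells disagree; inactive means no significant difference from solvent-only control wells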
KCC2 bumet counter – bumetanide-insensitive thallium flux in KCC2 cells with ouabain, counter-screen; shares compounds with Cl transport mod; HEK293-KCC2 + bumetanide/ouabain, thallium flux FluoZin2; hits give high values; normalized thallium flux at 10 µM; actives 49% (n = 3,700); AID 1714;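 active means thallium entry rate above the same plate's blocked-transporter control wells by more than 3 SD; inconclusive means the two repeat wells disagree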;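 further: raw slope of fluorescence over initial fluorescence between 10 and 20 s after thallium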
KCC2 secondary2 – confirmation of human KCC2 transport modulators; shares compounds with Cl transport mod; HEK293-KCC2, thallium flux FluoZin2 fluorescence; actives lie on both sides; F/F0 rise rate, 10–20 s post-thallium; normalized thallium flux at 10 µM; actives 23% (n = 3,700); AID 1715;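 active means thallium flux slope more than 3 SD above or below the plate's solvent-only control mean, mostly below; inconclusive means the two repeat wells disagreed; inactive means no significant shift from solvent-only controls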;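 further: raw slope with 0.1% DMSO as baseline and bumetanide as block control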
HEK counter1 – parental HEK flux effect, counter-screen; HEK293 parental cells, thallium flux FluoZin2, ouabain; baseline-ratio fluorescence slope, 10–20 s after thallium; shares compounds with Cl transport mod; thallium flux rate (normalised fluorescence) at 10 µM; actives 46% (n = 3,700); AID 1716;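 active means thallium flux rate significantly above the same plate's solvent-only control wells, beyond their mean plus 3 SD; inconclusive means the two replicate wells gave conflicting results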
KCC2 retest ouab – confirmation of human KCC2 modulators with ouabain; shares compounds with Cl transport mod; HEK293-KCC2, thallium flux FluoZin2 fluorescence; bidirectional: low = inhibitor, high = activator; raw Tl+ flux slope (below DMSO = inhibition, above = activation) at 10 µM; actives 48% (n = 3,700); AID 1717;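 active means thallium flux slope beyond 3 SD from same-plate DMSO control mean in most replicates, usually higher, sometimes lower; inconclusive means repeat tests gave conflicting results; inactive means no significant difference from controls in most replicates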;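 further: slope of initial-normalized fluorescence between seconds 10 and 20 after thallium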
HEK counter2 – parental HEK flux effect, counter-screen 2; shares compounds with Cl transport mod; HEK293 parental, thallium flux FluoZin-2 fluorescence slope; thallium flux slope at 10 µM; actives 33% (n = 3,700);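 active means thallium flux slope above the same plate's solvent-control mean plus 3 SD in both duplicate wells; inconclusive means duplicate wells that disagreed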;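 further: run without ouabain in cells lacking the KCC2 cotransporter; slope of fluorescence scaled to its starting value between 10 and 20 s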
An asterisk follows results filed as active; ? = inconclusive; . = not tested or not shown.

SMILES | Cl transport mod | EP2 antag | EP2 mod | S1P3 antag | KCC2 secondary | KCC2 bumet counter | KCC2 secondary2 | HEK counter1 | KCC2 retest ouab | HEK counter2
O=[N+]([O-])c1cc(/C=N/NC(=S)Nc2ccccc2Cl)ccc1Cl | 7.76* | 4.5 | -63.8 | -6.8 | 0.00584 | 0.0149* | 0.0348 | 0.0212* | 0.0289* | 0.0166*
CC(=O)NCCC(=O)N1CCCC(CNC(=O)c2ccc(-c3ccccc3)cc2)C1 (configuration not stated) | -4.5* | 8.9 | -28.7 | -18.4 | 0.00775 | 0.00531 | ? | 0.00596 | 0.0133* | 0.00908
Cc1cccc2sc(NNC(=O)C3COc4ccccc4O3)nc12 (configuration not stated) | 10* | 8.8 | -22.0 | -1.6 | 0.00902 | 0.0431* | 0.0334 | 0.0165* | 0.0354* | 0.0155*
O=C(Oc1c(Cl)cc(Cl)c2cccnc12)c1cccs1 | 3* | 2.4 | 46.2 | . | 0.00833 | 0.0299* | 0.0344 | 0.0158* | 0.0351* | ?
Cc1c(Cl)cccc1-n1c(SCC(=O)NCc2cccs2)nnc1-c1ccncc1 | -1.19 | 4.3 | -3.2 | . | 0.00985 | 0.00573 | 0.0365 | 0.00974* | 0.0203 | 0.011
CC(=C\c1ccccc1)/C=C1/SC(=O)N(CCCC(=O)Nc2ccc(C(=O)O)cc2)C1=O | -4.19 | 3.9 | 23.1 | -18.0 | . | . | . | . | . | .
CCCc1cc(C(=O)N2CCc3onc(-c4cccc(OC)c4)c3C2)n[nH]1 | . | 30.2 | -96.6 | . | . | . | . | . | . | .
O=C(Nc1ccccn1)c1ccc(COc2ccccc2Cl)o1 | -3.96* | 3.6 | -36.7 | . | 0.0069 | 0.00475 | 0.0242* | 0.00732 | 0.0152* | 0.0104
CCC(CN1CCN(C)CC1)NC(=O)Cc1csc(-c2ccccc2F)n1 (configuration not stated) | . | 4.2 | -53.1 | . | . | . | . | . | . | .
CCOC(=O)c1cnn(-c2nc(-c3ccccc3)cs2)c1C(F)(F)F | . | 4.9 | 25.4 | . | . | . | . | . | . | .
O=C(OC(C(=O)NC1CCCC1)c1ccncc1)C1=Cc2ccccc2OC1 (configuration not stated) | -4.33* | 5.2 | -17.5 | . | 0.00783 | 0.00702 | 0.0302 | 0.00632 | 0.0161* | 0.01
Cc1[nH]n(-c2ccccc2)c(=O)c1/C=N/N1C(=O)c2cccc3cccc(c23)C1=O | 24.5* | 8.6 | -39.4 | -24.7 | ? | 0.0198* | 0.045* | 0.0169* | 0.0322* | 0.0166*
Cc1ccc(C2=CSC3=NNC4(CCCCC4)NN23)cc1 | -4.39* | 3.5 | -38.3 | -15.3 | 0.00706 | 0.00577* | 0.0236* | 0.00837 | ? | 0.0112
Cc1cccc(NC(=O)NCC(c2cccnc2)N2CCOCC2)c1 (configuration not stated) | . | . | 16.9 | -32.1 | 0.0116 | 0.00681 | 0.0348 | 0.00812 | 0.0218 | 0.0108
Cc1c(C#N)c2ccccc2n1CC(=O)N1CCc2ccccc2C1 | 0.0355 | 6.1 | . | 7.1 | . | . | . | . | . | .
COc1cc(C(=O)NCCc2cn3ccc(C)cc3n2)cc(OC)c1OC | -3.41* | 13.5 | -3.5 | -11.5 | ? | ? | 0.0335 | 0.00768 | 0.0226 | 0.0103
CC(C)C(=O)N1CCN(c2ccccc2NC(=S)NC(=O)c2cccs2)CC1 | 2.8 | 12.1 | -6.3 | -0.2 | 0.00633 | 0.00859* | 0.0279 | 0.0091* | 0.0186 | ?
Oc1ccccc1/C=N/NC(=S)NC1CC2CCC1C2 (configuration not stated) | 14.8* | 20.4 | -43.8 | -0.2 | 0.00974 | 0.0371* | 0.0283 | 0.0158* | 0.0304* | ?
S=C(Nc1ccccn1)Nc1ccccc1Cl | 5.01* | 3.3 | 32.5 | -2.5 | 0.00795 | 0.0138* | 0.029 | 0.00821* | ? | 0.00927
C/C(=N\NC(=S)Nc1cccc(C)c1)c1ccco1 | 78.4* | 7.9 | -20.2 | 7.2 | 0.0277* | 0.0852* | ? | 0.0633* | 0.0578* | 0.0624*
O=C(NC(=S)NNC(=O)c1cnccn1)c1ccc(Cl)cc1 | 9.13* | 0.5 | -39.4 | 12.1 | 0.0124 | 0.0131* | 0.0355 | ? | ? | ?
O=C(c1cnccn1)N(Cc1ccc(Cl)cc1)Cc1cc2cc3c(cc2[nH]c1=O)OCCO3 | . | 13.4 | -10.0 | . | . | . | . | . | . | .
Cc1sc2nc(SCC(=O)NCc3ccco3)n(C)c(=O)c2c1C | -0.755 | 1.8 | -21.2 | -17.9 | . | . | . | . | . | .
CC(C)n1c(=O)oc2cc(S(=O)(=O)NC3(c4ccc(F)cc4)CC3)ccc21 | . | 6.0 | -59.7 | . | . | . | . | . | . | .
Cc1cc(-c2cncnc2C2CCN(C(=O)Cc3cccs3)CC2)on1 | . | . | 0.9 | . | . | . | . | . | . | .
SMILES | Cl transport mod | EP2 antag | EP2 mod | S1P3 antag | KCC2 secondary | KCC2 bumet counter | KCC2 secondary2 | HEK counter1 | KCC2 retest ouab | HEK counter2
O=C(COc1ccc(F)cc1)OCCN1CCCCC1 | . | 6.5 | 19.3 | . | . | . | . | . | . | .
CC(/C=C/c1ccco1)=N\NC(=O)c1cc(Cl)ccc1O | 13.1* | 5.5 | -26.5 | -9.8 | 0.0156* | 0.0259* | 0.0392 | ? | 0.0324* | 0.0105
Cc1cc(C)nc(Sc2nc(C)nc3c2oc2ccccc23)n1 | . | 13.9 | 26.8 | 19.6 | 0.018 | 0.00443 | 0.0268 | 0.00742 | 0.0158 | 0.0103
CC(C)CC(OC(=O)c1nsc(Cl)c1Cl)C(=O)NCc1cccs1 (configuration not stated) | -3.69* | 3.9 | 31.4 | . | 0.00608 | 0.00423 | 0.0278 | 0.00697 | 0.0176 | 0.0097
C=CCn1cnc2sc(C)c(-c3ccc(C)c(C)c3)c2c1=O | . | 9.5 | 32.5 | . | . | . | . | . | . | .
O=C(c1ccc2c(c1)OCO2)N1CCc2nc(-c3ccccc3)[nH]c(=O)c2C1 | . | 1.1 | -33.3 | . | . | . | . | . | . | .
CCOc1ccc(NC(=S)NC(=O)/C=C/c2ccc(C)cc2)c([N+](=O)[O-])c1 | -0.24 | . | -12.4 | . | . | . | . | . | . | .
COc1ccc(N(CC(=O)NCC2CCCO2)C(=O)CCC(=O)Nc2ccccn2)cc1 (configuration not stated) | . | 6.7 | -11.1 | . | . | . | . | . | . | .
N#Cc1ccccc1Sc1ccccc1C(=O)OCc1nnc(-c2ccccc2)o1 | -3.79* | 8.3 | 42.6 | -27.4 | ? | 0.0059 | 0.0311 | 0.0102* | ? | 0.0106
CCCN1C(=O)/C(=C2/C=Cc3ccccc3N2CC)SC1=S | -0.00163 | 6.5 | 24.1 | 10.7 | . | . | . | . | . | .
Cc1ccc(C)c2[nH]c(=O)c(CN(CCCO)C(=S)Nc3ccccc3)cc12 | . | 5.0 | -43.9 | . | . | . | . | . | . | .
CCN(CC)CCN1C(=O)C(=O)/C(=C(/O)c2ccc(OC)cc2)C1c1ccco1 (configuration not stated) | 8.68* | . | 8.8 | . | 0.00608 | 0.00574* | 0.0307 | ? | 0.0202 | ?
O=C(CSc1nc2cc(C(F)(F)F)ccc2n1Cc1ccccc1)NC1CCS(=O)(=O)C1 (configuration not stated) | 5.19* | 8.9 | -34.2 | 2.5 | 0.00737 | 0.00775* | 0.0307 | 0.0112* | 0.0201 | ?
CCOC(=O)c1ccc(CNC(=O)CCC(=O)O)cc1 | . | 5.5 | 32.4 | . | 0.0101 | 0.00514 | 0.0344 | 0.00704 | 0.0221 | 0.0101
